# Experimental data from the supplement of paper PMC8728848.
# Many of the other results were omitted from the sample, so the strongest signals are more common in it than they were.
# B1: XL-35 (Xenopus laevis) (protein)
# chain: MLVHILLLLVTGGLSQSCDPVVIVASKNMVKQLDCDKFRNCKEIKDSNEEAQDGIYTLTSPDGISYQTFCDMTTNGGGWTLVASVHENNMAGKCTIGDRWSSQQGNRADYPEGDGNWANYNTFGSAGGATSDDYKNPGYYDIEAYNLGVWHVPNKTPLSVWRNSSLQRYRTTDGILFKHGGNLFSLYRIYPVKYGIGSCSKDSGPTVPVVYDLGSANLTASFYSPGFRSQFTPGYIQFRPINTEKAALALCPGMKMESCNVEHVCIGGGGYFPEADPRQCGDFAAYDFNGYGTKKFNSAGIEITEAAVLLFYL
# Experiments:
# Assay in all cases: glycan array binding signal (z-score within array); higher = stronger binding
# Conditions in all cases: glycan notation: IUPAC condensed, linker removed
# [1] = target: GlcNAc(a1-4)Gal(b1-4)GlcNAc(b1-3)Gal(b1-4)[Fuc(a1-3)]GlcNAc(b1-3)Gal(b1-4)[Fuc(a1-3)]GlcNAc
# How it was run: (§1)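 Glycan array binding is given as a within-array Z-score, which can be read as non-binding when negative. The arrays, 3228 of them, came from the Consortium for Functional Glycomics database and were retained only where the protein sequence was available. Z-scores were averaged across arrays of the same protein sequence at different concentrations or buffers and across linkers.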
# [2] = target: GlcNAc(b1-3)Gal(b1-4)GlcNAc(b1-2)[GlcNAc(b1-3)Gal(b1-4)GlcNAc(b1-6)]Man(a1-6)[GlcNAc(b1-3)Gal(b1-4)GlcNAc(b1-2)Man(a1-3)]Man(b1-4)GlcNAc(b1-4)GlcNAc
# How it was run: as §1
# [3] = target: GlcNAc(b1-3)Gal(b1-4)GlcNAc(b1-3)Gal(b1-4)GlcNAc(b1-3)Gal(b1-4)GlcNAc(b1-3)Gal(b1-4)GlcNAc(b1-2)[GlcNAc(b1-3)Gal(b1-4)GlcNAc(b1-3)Gal(b1-4)GlcNAc(b1-3)Gal(b1-4)GlcNAc(b1-3)Gal(b1-4)GlcNAc(b1-6)]Man(a1-6)[GlcNAc(b1-3)Gal(b1-4)GlcNAc(b1-3)Gal(b1-4)GlcNAc(b1-3)Gal(b1-4)GlcNAc(b1-3)Gal(b1-4)GlcNAc(b1-2)Man(a1-3)]Man(b1-4)GlcNAc(b1-4)[Fuc(a1-6)]GlcNAc
# How it was run: as §1
# [4] = target: GlcNAc(b1-3)[GlcNAc(b1-6)]Gal(b1-4)GlcNAc
# How it was run: as §1
# [5] = target: GlcNAc(b1-3)[GlcNAc(b1-6)]GlcNAc
# How it was run: as §1
# [6] = target: GlcNAc(b1-4)Gal(b1-4)GlcNAc
# How it was run: as §1
# [7] = target: Man(a1-2)Man(a1-3)[Man(a1-2)Man(a1-6)]Man(a1-6)[Man(a1-2)Man(a1-2)Man(a1-3)]Man(b1-4)GlcNAc(b1-4)GlcNAc
# How it was run: as §1
# [8] = target: Man(a1-2)Man(a1-3)[Man(a1-3)[Man(a1-6)]Man(a1-6)]Man(b1-4)GlcNAc(b1-4)GlcNAc
# How it was run: as §1
# [9] = target: Man(a1-2)Man(a1-3)[Man(a1-6)]Man(a1-6)[Man(a1-2)Man(a1-3)]Man(b1-4)GlcNAc(b1-4)GlcNAc
# How it was run: as §1
# [10] = target: Man(a1-3)[Man(a1-6)]Man(a1-6)[Man(a1-3)]Man(b1-4)GlcNAc(b1-4)GlcNAc
# How it was run: as §1
# [11] = target: Neu5Ac(a2-3)Gal(b1-4)GlcNAc(b1-3)Gal(b1-4)GlcNAc(b1-3)Gal(b1-4)GlcNAc(b1-2)Man(a1-3)[Neu5Ac(a2-3)Gal(b1-4)GlcNAc(b1-3)Gal(b1-4)GlcNAc(b1-3)Gal(b1-4)GlcNAc(b1-2)Man(a1-6)]GalNAc
# How it was run: as §1
# [12] = target: Neu5Ac(a2-3)Gal(b1-4)GlcNAc(b1-6)[Neu5Ac(a2-3)Gal(b1-3)]GalNAc
# How it was run: as §1
# [13] = target: Neu5Ac(a2-3)Gal(b1-4)[Fuc(a1-3)]GlcNAc
# How it was run: as §1
# [14] = target: Neu5Ac(a2-3)Gal(b1-4)[Fuc(a1-3)]GlcNAc(b1-3)GalNAc
# How it was run: as §1
# [15] = target: Neu5Ac(a2-3)Gal6S(b1-4)[Fuc(a1-3)]GlcNAc
# How it was run: as §1
# Neu5Ac(a2-6)Gal = target: Neu5Ac(a2-6)Gal
# How it was run: as §1
# [16] = target: Neu5Ac(a2-6)Gal(b1-4)GlcNAc(b1-2)Man(a1-6)Man(b1-4)GlcNAc(b1-4)GlcNAc
# How it was run: as §1
# [17] = target: Neu5Ac(a2-6)Gal(b1-4)GlcNAc(b1-2)Man(a1-6)[Gal(b1-4)GlcNAc(b1-2)Man(a1-3)]Man(b1-4)GlcNAc(b1-4)GlcNAc
# How it was run: as §1
# [18] = target: Neu5Ac(a2-6)Gal(b1-4)GlcNAc(b1-2)Man(a1-6)[GlcNAc(b1-2)Man(a1-3)]Man(b1-4)GlcNAc(b1-4)GlcNAc
# How it was run: as §1
# [19] = target: Neu5Ac(a2-6)Gal(b1-4)GlcNAc(b1-6)GalNAc
# How it was run: as §1
# [20] = target: Neu5Ac(a2-6)Gal(b1-4)GlcNAc(b1-6)[Gal(b1-3)]GalNAc
# How it was run: as §1
# Neu5Ac(a2-8)Neu5Ac = target: Neu5Ac(a2-8)Neu5Ac
# How it was run: as §1
# [21] = target: Neu5Gc(a2-3)Gal(b1-3)GlcNAc
# How it was run: as §1
binder,measurement,setting,value
B1,glycan array binding signal (z-score),[1],1.05
same,glycan array binding signal (z-score),[2],0.95
same,glycan array binding signal (z-score),[3],0.094
same,glycan array binding signal (z-score),[4],-0.01
same,glycan array binding signal (z-score),[5],-0.058
same,glycan array binding signal (z-score),[6],4.54
same,glycan array binding signal (z-score),[7],-0.156
same,glycan array binding signal (z-score),[8],-0.086
same,glycan array binding signal (z-score),[9],-0.092
same,glycan array binding signal (z-score),[10],0.065
same,glycan array binding signal (z-score),[11],0.335
same,glycan array binding signal (z-score),[12],-0.518
same,glycan array binding signal (z-score),[13],-0.21
same,glycan array binding signal (z-score),[14],0.775
same,glycan array binding signal (z-score),[15],-0.241
same,glycan array binding signal (z-score),Neu5Ac(a2-6)Gal,-0.04
same,glycan array binding signal (z-score),[16],-0.2
same,glycan array binding signal (z-score),[17],-0.115
same,glycan array binding signal (z-score),[18],0.009
same,glycan array binding signal (z-score),[19],-0.112
same,glycan array binding signal (z-score),[20],0.356
same,glycan array binding signal (z-score),Neu5Ac(a2-8)Neu5Ac,-0.216
same,glycan array binding signal (z-score),[21],-0.235
